Experimental data from PubChem BioAssay (NCATS).
Values without a mark were called inactive. No rule for the calls is given here.

tested on: HIV-1 nucleocapsid protein NCp7 (binding to TG oligonucleotide); assay: HIV Nucleocapsid (AID 346); conditions: HIV-1 NC / fluorescein-TGTGTGTG probe, fluorescence polarization;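 also: potency is for inhibitors that block NC binding and lower polarization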
Method in brief: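 Reagents dispensed (10 nM TG4xF, 100 nM HIV-1 NC), plates spun, compounds pin-transferred, then incubated 1 hr at room temperature before FP imaging. Buffer: Hepes pH 7.5, 250mM NaCl, 1uM ZnCl2, 100 uM TCEP, 5 mM 2-mercaptoethanol.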
Potency is read from the fitted curve at half-maximal effect.

Compound | Potency [µM]
COCCn1c(=O)c(-c2ccc(Cl)cc2)nc2cnc(N3CCNCC3)nc21 | > 20
CN(C)Cc1ccccc1-c1nc(NC2CCNCC2)c2ccccc2n1 | > 20
Cc1noc(C)c1-c1nc(NCc2cccs2)c2ccccc2n1 | > 20
CN(C)c1ncnc2ccc(-c3cccnc3)cc12 | > 20
N#Cc1ccccc1-c1nc(NCCN2CCOCC2)c2ccccc2n1 | > 20
Cc1nc2cnc(Oc3ccccc3)nc2n(Cc2cccs2)c1=O | > 4
O=C(Oc1ccccc1)N1CCC2(CCCN(c3ccc(-c4ccccc4)cc3)C2)CC1 | > 20
N#CCCn1c(=O)c(-c2ccccc2)nc2cnc(OCc3ccccc3)nc21 | > 20
CN(C)c1ncc2nc(-c3cccs3)c(=O)n(CCc3ccccc3)c2n1 | > 20
CN1CCC2(CC1)CCN(S(=O)(=O)c1ccccc1)CC2 | > 20
COCCn1c(=O)c(-c2ccc(Cl)cc2)nc2cnc(Oc3ccc(OC)cc3)nc21 | > 20
CN(C)c1ncc2nc(-c3ccc(Cl)cc3)c(=O)n(C[C@H]3CCCO3)c2n1 | > 20
CN1CC[C@@]2(CCCN(C(=O)c3cc(C(F)(F)F)cc(C(F)(F)F)c3)C2)C1 | > 20
Cc1cnc(CNc2nc(-c3ccc(C(=O)N(C)C)cc3)nc3ccccc23)cn1 | > 20
CN(C)C(=O)c1ccc(-c2nccc(NCc3ccccc3)n2)cc1 | > 20
